# Data taken from PubChem BioAssay (NCI).
# This is part of a sample that, as a whole, favours compounds with a hit. Of some 83,000 tested, about 20% had one in any assay.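 Growth was measured after 48 h exposure to one concentration of compound in 96-well plates. Values under 10 count as active.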 A number with no mark means an inactive call. Calls of active or inactive are those of the source.
# Tested on: OVCAR-4 ovarian
# Test: NCI-60 one-dose screen, 48 h (100 = growth as untreated, 0 = no growth, -100 = all killed)
# Settings: 10 µM unless noted
row,SMILES,growth
1,CC12CC[C@@H]3[C@]4(C)COC(c5cn[nH]c5-c5ccc(Cl)cc5)O[C@@H]4CC[C@@]3(C)[C@@H]1CC(C1=CCOC1=O)O2 (stereo partly drawn),39.5%
2,S=c1c2ccccc2nc2n1CCc1c-2[nH]c2ccccc12,50.3%
3,CCCCSc1nc(NCCc2c[nH]c3ccccc23)c(C#N)c(-c2ccccc2)n1,62.2%
4,CC(C)c1sc(NC(=O)c2cc(NC(=O)c3cc(NC(=O)c4cscn4)cn3C)cn2C)nc1C(=O)NCCCN(C)C,18.7%
5,CC(=O)Nc1ccc(-n2cnc3ccc(-c4ccc(O)cc4)cc32)cc1,67.3%
6,Cc1ccc(NCC(=O)Cn2cc(COc3ccc(C=Nc4cnc5ccccc5c4)cc3)nn2)cc1,113%
7,Cc1ccc([C@H]2C(C(=O)c3ccc(Cl)cc3)C3(N[C@@H]2c2ccccc2)C(=O)Nc2ccc(Br)cc23)cc1 (stereo partly drawn),56.3%
8,Cn1cc(-c2nnc(N)nc2-c2c[nH]c3ccc(Br)cc23)c2cc(Br)cnc21,45.6%
9,O=C(c1ccccc1)c1ccc2nc(-c3ccc(F)cc3)[nH]c2c1,49.5%
10,COc1ccc(-c2nc(SCC(C)C)nc(NCCc3c[nH]c4ccccc34)c2C#N)cc1,73.8%
11,S=C(Nc1ccccc1)Nc1ccc(OCc2nc3ccccc3[nH]2)cc1,38.9%
12,O=C(/C=C/Nc1ccc(Cl)cc1)c1ccc2c(c1)Nc1ccccc1S2,2.72% (active)
13,COc1ccc(C(=O)/C=C/c2ccc(OCc3ccc(F)cc3)c(OC)c2)cc1OC,17.3%
14,COc1c(F)ccc(C(=O)Nc2ccc3nc(NC(=O)C4CCCN(S(=O)(=O)c5cccc(C(F)(F)F)c5)C4)sc3c2)c1F (stereo not drawn),74.3%
15,Cn1cc(-c2cc(N)n3nc(-c4c[nH]c5ccccc45)cc3n2)c2cccnc21,28.4%
16,Cc1ccc(C(=O)CSc2nc3ccc(C)cc3c(=O)n2-c2ccc(F)cc2)cc1,28.6%
17,O=C(NNc1ccccc1)n1c(=O)c2ccccc2c(=O)n1-c1ccccc1,97.6%
18,Cc1nc(Nc2ccccn2)sc1C(=O)CC(SCC(=O)Nc1ccc(Cl)cc1)c1ccccc1F (stereo not drawn),42.5%
19,O=c1onc(-c2cc3ccccc3nc2Cl)n1-c1cccc2ccccc12,38.6%
20,N#Cc1c(-c2cccc(Cl)c2Cl)cc(-c2c[nH]c3ccccc23)[nH]c1=O,75.2%
21,CC(=O)OC[C@@]1(C)C2CC[C@]3(C)C(CC=C4C5CC(C)(C)CC[C@]5(C(=O)Nc5ccc(Br)cc5)CC[C@]43C)[C@@]2(C)C[C@@H](OC(C)=O)[C@@H]1OC(C)=O (stereo partly drawn),42%
22,Cc1cc(C)cc(NC(=O)Cn2cc(COn3nnc4ccccc43)nn2)c1,109%
23,CC(=O)Nc1cccc(Nc2nc(NCc3ccccc3)c3ccccc3n2)c1,-73.2% (active)
24,Clc1cccc(Cl)c1/C=C/c1cc(/C=C/c2ccc(Br)cc2)c2ccccc2n1,93.8%
25,Cn1cc(-c2cc3nc(-c4cn(C)c5ncc(Br)cc45)cc(N)n3n2)c2ccccc21,20%
26,N#Cc1c(-c2ccccc2Cl)cc(-c2c[nH]c3ccccc23)[nH]c1=O,69.6%

# Tested on: SK-OV-3 ovarian
# Test: as above
# Settings: 10 µM unless noted
row,SMILES,growth
1,Cc1ccc(S(=O)(=O)c2nc(S(=O)(=O)c3ccc(C)cc3)c(N3CCC(O)CC3)s2)cc1,97.6%
2,Cc1sc2c(c1C)C(c1ccc(Cl)cc1)=N[C@@H](CC(=O)NCCCCCNC(=O)COc1ccc(C3CCC(=O)NC3=O)cc1)c1nnc(C)n1-2 (stereo partly drawn),-16.9% (active)
3,COc1ccc2c(c1)C(=N/N=C(\C)c1ccc(OC)c(S(N)(=O)=O)c1)C(=O)N2,97.6%
4,COc1cc2oc(-c3cccc(C(=O)Nc4ccc(Cl)cc4)c3)cc(=O)c2c(OCCNC(=O)[C@H](CCC(=O)OC(C)(C)C)NC(=O)OC(C)(C)C)c1OC,102%
5,COc1ccc(-c2nc3cc(C)ccc3n2CC(=O)N=Nc2c(O)[nH]c3ccc(Cl)cc23)cc1,13.7%
6,C=CC[N+](C)(C)CCn1c2ccccc2c2nc3cc(C)c(C)cc3nc21,96.7%
7,O=C(c1ccc(OCCN2CCOCC2)cc1)C1[C@H](c2ccc(Cl)cc2)[C@@H](c2ccccc2)NC12C(=O)Nc1ccc(Br)cc12 (stereo partly drawn),37%
8,N#Cc1c(-c2ccc(Br)cc2)nc2n[nH]c(-c3ccc(Br)cc3)c2c1-c1ccc(F)cc1,72.7%
9,Cc1ccccc1[C@H]1C(C(=O)c2ccc(Cl)cc2)C2(N[C@@H]1c1ccccc1)C(=O)Nc1ccc(Cl)cc12 (stereo partly drawn),1.06% (active)
10,COc1cc(C2CC(c3cc(OC)c(OC)c(OC)c3)=NN2C(C)=O)ccc1OCc1ccccc1 (stereo not drawn),71.3%
11,Cc1cccc(NC(=O)[C@]23CCC(C)(C)CC2C2=CCC4[C@@]5(C)C[C@@H](O)[C@H](O)[C@@](C)(CO)C5CC[C@@]4(C)[C@]2(C)CC3)c1 (stereo partly drawn),36.9%
12,CC12CC[C@@H]3[C@]4(C)COC(c5cn[nH]c5-c5ccc(Cl)cc5)O[C@@H]4CC[C@@]3(C)[C@@H]1CC(C1=CCOC1=O)O2 (stereo partly drawn),55%
13,S=c1c2ccccc2nc2n1CCc1c-2[nH]c2ccccc12,42.2%
14,CCCCSc1nc(NCCc2c[nH]c3ccccc23)c(C#N)c(-c2ccccc2)n1,76.6%
15,CC(C)c1sc(NC(=O)c2cc(NC(=O)c3cc(NC(=O)c4cscn4)cn3C)cn2C)nc1C(=O)NCCCN(C)C,-14.5% (active)
16,CC(=O)Nc1ccc(-n2cnc3ccc(-c4ccc(O)cc4)cc32)cc1,66.8%
17,Cc1ccc(NCC(=O)Cn2cc(COc3ccc(C=Nc4cnc5ccccc5c4)cc3)nn2)cc1,98.4%
18,Cc1ccc([C@H]2C(C(=O)c3ccc(Cl)cc3)C3(N[C@@H]2c2ccccc2)C(=O)Nc2ccc(Br)cc23)cc1 (stereo partly drawn),79.4%
19,Cn1cc(-c2nnc(N)nc2-c2c[nH]c3ccc(Br)cc23)c2cc(Br)cnc21,89.2%

row,SMILES,growth
1,O=C(c1ccccc1)c1ccc2nc(-c3ccc(F)cc3)[nH]c2c1,74%
2,COc1ccc(-c2nc(SCC(C)C)nc(NCCc3c[nH]c4ccccc34)c2C#N)cc1,71.7%
3,S=C(Nc1ccccc1)Nc1ccc(OCc2nc3ccccc3[nH]2)cc1,86.6%
4,O=C(/C=C/Nc1ccc(Cl)cc1)c1ccc2c(c1)Nc1ccccc1S2,20.7%
5,COc1ccc(C(=O)/C=C/c2ccc(OCc3ccc(F)cc3)c(OC)c2)cc1OC,40.2%
6,COc1c(F)ccc(C(=O)Nc2ccc3nc(NC(=O)C4CCCN(S(=O)(=O)c5cccc(C(F)(F)F)c5)C4)sc3c2)c1F (stereo not drawn),102%
7,Cn1cc(-c2cc(N)n3nc(-c4c[nH]c5ccccc45)cc3n2)c2cccnc21,89.9%
8,Cc1ccc(C(=O)CSc2nc3ccc(C)cc3c(=O)n2-c2ccc(F)cc2)cc1,54.9%
9,O=C(NNc1ccccc1)n1c(=O)c2ccccc2c(=O)n1-c1ccccc1,85.5%
10,Cc1nc(Nc2ccccn2)sc1C(=O)CC(SCC(=O)Nc1ccc(Cl)cc1)c1ccccc1F (stereo not drawn),8.74% (active)
11,O=c1onc(-c2cc3ccccc3nc2Cl)n1-c1cccc2ccccc12,34.4%
12,N#Cc1c(-c2cccc(Cl)c2Cl)cc(-c2c[nH]c3ccccc23)[nH]c1=O,94.4%
13,CC(=O)OC[C@@]1(C)C2CC[C@]3(C)C(CC=C4C5CC(C)(C)CC[C@]5(C(=O)Nc5ccc(Br)cc5)CC[C@]43C)[C@@]2(C)C[C@@H](OC(C)=O)[C@@H]1OC(C)=O (stereo partly drawn),44%
14,Cc1cc(C)cc(NC(=O)Cn2cc(COn3nnc4ccccc43)nn2)c1,103%
15,CC(=O)Nc1cccc(Nc2nc(NCc3ccccc3)c3ccccc3n2)c1,-96.2% (active)
16,Clc1cccc(Cl)c1/C=C/c1cc(/C=C/c2ccc(Br)cc2)c2ccccc2n1,98.2%
17,Cn1cc(-c2cc3nc(-c4cn(C)c5ncc(Br)cc45)cc(N)n3n2)c2ccccc21,-24% (active)
18,N#Cc1c(-c2ccccc2Cl)cc(-c2c[nH]c3ccccc23)[nH]c1=O,87.8%
